{"source": "PubChem BioAssay (Tox21)", "note": "Results filed as inconclusive are left out. Values without a mark were called inactive. The source made the active and inactive calls. Calls follow the shape of the dose curve; as a rule, active = well fitted cell-killing curve with a large enough effect in the repeat runs; inconclusive = weak or mixed curves, or effect the other way; inactive = no such curve, though single readings can be large or run the other way. % is scaled to controls: 0 for no effect and ±100 for the full control effect; potency is read from the fitted curve at half-maximal effect.", "data": [{"assay": "qHTS assay to identify small molecule agonists of the RXR signaling pathway - cell viability counter screen (AID 1159529); also: nearly all actives have a fitted effect of over 50% in size", "settings": "RXR-alpha-bla HEK293T viability, CellTiter-Glo, 16 h; series mostly up to 76.8 µM; activity change, negative = cytotoxicity: at the top concentration", "source_text": "National Center for Advancing Translational Sciences [NCATS]\nNIH Chemical Genomics Center [NCGC]\nU.S. Environmental Protection Agency [EPA]\nNational Institutes of Environmental Health Sciences [NIEHS]\nNational Toxicology Program [NTP]\nU.S. Food and Drug Administration [FDA]\nThe Retinoid X receptor (RXR), a nuclear hormone receptor expressed in liver, spleen, placenta, epidermis, central nervous system. These receptors are able to form homo and heterodimers with other nuclear receptors and due to this heterodimerizing ability, RXR functions as master regulators producing diverse physiological effects. Three subtypes of RXR exist; alpha, beta and gamma. Retinoid X receptor alpha (RXR-alpha) has potential roles in metabolic signaling pathways, skin alopecia, dermal cysts, cardiac development, insulin sensitization etc. Therefore screening environmental chemicals on RXR-alpha signaling can be used for the studies focused on such therapeutic applications. For quantification of RXR-alpha ligands signaling, GeneBLAzer RXR alpha-UAS-bla HEK 293T (Life Technologies, Carlsbad, CA) cells containing a beta-lactamase reporter-gene under control of Retinoid X receptor-alpha response element were used to screen Tox21 10K library. The cytotoxicity of the Tox21 compound library against the RXR-alpha HEK 293T cell line was tested in parallel by measuring cell viability using CellTiter-Glo assay (Promega Corporation, Madison, WI) in the same wells.\nTox21 Assay Protocol Summary:\nRXR-alpha HEK 293T cells were dispensed at 2,000 cells/6 uL of assay medium containing 2% charcoal-stripped FBS using a Multidrop Combi (ThermoFisher Scientific, Waltham, MA) dispenser. The assay was performed in black wall/clear-bottom 1536-well plates (Greiner Bio-One North America Inc. Monroe, NC). Tetraoctyl ammonium bromide was used as a positive control in the cytotoxicity screen. After the assay plates were incubated at 37 C and 5% CO2 for 5 hr, 23 nL of compounds dissolved in DMSO, positive control or DMSO only were transferred to the assay plate by a Pintool station (Kalypsys, San Diego, CA). The assay plates were incubated at 37 C and 5% CO2 for 16 hr. One uL of LiveBLAzer B/G FRET substrate (Life Technologies) was added using a Flying Reagent Dispenser (FRD) (Aurora Discovery, San Diego, CA) and the plates were incubated at room temperature for 2 hr. Fluorescence intensity (405 nm excitation, 460/530 nm emission) was measured using an Envision plate reader (PerkinElmer, Shelton, CT). For cytotoxicity, 4 uL/well of CellTiter-Glo reagent was added into the assay plates using an FRD. After 30 min incubation at room temperature, the luminescence intensity was measured using a ViewLux plate reader (PerkinElmer).", "values": [{"smiles": "CCSCC", "activity change, negative = cytotoxicity": "-26.8%"}, {"smiles": "COc1cc2ncnc(Nc3cccc(Cl)c3)c2cc1OC", "activity change, negative = cytotoxicity": "-0.839% [at 15.8 µM]"}, {"smiles": "C/C=C/C(=O)C1=C(C)C=CCC1(C)C", "activity change, negative = cytotoxicity": "2.08%"}, {"smiles": "CN(C)CCOc1ccc(/C(=C(/CCCl)c2ccccc2)c2ccccc2)cc1", "Potency": "18.3 µM (active)"}, {"smiles": "C/C=C/C(=O)OCC(C)C", "activity change, negative = cytotoxicity": "-9.48%"}, {"smiles": "CCCCC/C=C\\C=C\\C(=O)OCC", "Potency": "45.5 µM (active)"}, {"smiles": "CCc1cccc(C)c1N(C(=O)C(=O)O)C(C)COC", "note": "(stereo not given)", "activity change, negative = cytotoxicity": "-2.09%"}, {"smiles": "CC(=O)CC(N)=O", "activity change, negative = cytotoxicity": "3.81%"}, {"smiles": "C1CCSC1", "activity change, negative = cytotoxicity": "0.468%"}, {"smiles": "Nc1ccc(Cl)c([N+](=O)[O-])c1", "activity change, negative = cytotoxicity": "-16.5%"}, {"smiles": "CCCCCCCCOC(=O)c1cc(O)c(O)c(O)c1", "Potency": "43.6 µM (active)"}, {"smiles": "CN1CCN(CCCN2c3ccccc3Sc3ccc(C(F)(F)F)cc32)CC1", "Potency": "21.3 µM (active)"}, {"smiles": "COC(=O)c1ccc([N+](=O)[O-])cc1", "activity change, negative = cytotoxicity": "-2.93%"}, {"smiles": "CCOC=C(C(=O)OCC)C(=O)OCC", "activity change, negative = cytotoxicity": "-0.286%"}, {"smiles": "C=CC(=O)OCC(Br)CBr", "note": "(stereo not given)", "activity change, negative = cytotoxicity": "-23.4%"}, {"smiles": "c1ccc(-c2nc3ccccc3[nH]2)cc1", "activity change, negative = cytotoxicity": "-21.3%"}, {"smiles": "CCOC(=O)[C@H](O)[C@@H](O)C(=O)OCC", "activity change, negative = cytotoxicity": "0.0421%"}, {"smiles": "CC(C)(C)c1cc(CCC(=O)OCCSCCOC(=O)CCc2cc(C(C)(C)C)c(O)c(C(C)(C)C)c2)cc(C(C)(C)C)c1O", "activity change, negative = cytotoxicity": "17.1% [at 35.3 µM]"}, {"smiles": "C/C(=C\\c1ccc(C(=O)O)cc1)c1ccc2c(c1)C(C)(C)CCC2(C)C", "activity change, negative = cytotoxicity": "7.81% [at 35.3 µM]"}, {"smiles": "CCC(=O)OC/C=C(\\C)CCC=C(C)C", "activity change, negative = cytotoxicity": "7.7%"}, {"smiles": "Cn1c(=O)[nH]c2ncn(C)c2c1=O", "activity change, negative = cytotoxicity": "-2.19%"}, {"smiles": "[Cl][Sc]([Cl])[Cl]", "activity change, negative = cytotoxicity": "4.46%"}, {"smiles": "C=C1CC[C@H]2O[C@]2(C)CC[C@@H]2[C@@H]1CC2(C)C", "activity change, negative = cytotoxicity": "4.1%"}, {"smiles": "O=C(O)CN(CCCN(CC(=O)O)CC(=O)O)CC(=O)O", "activity change, negative = cytotoxicity": "-1.37% [at 15.8 µM]"}, {"smiles": "[Cl][Eu]([Cl])[Cl]", "activity change, negative = cytotoxicity": "15.9%"}, {"smiles": "Cc1ccc2nc(-c3ccc(N)cc3)sc2c1S(=O)(=O)O", "activity change, negative = cytotoxicity": "-7.06% [at 35.3 µM]"}, {"smiles": "CC(C)=NNC(N)=S", "activity change, negative = cytotoxicity": "-0.23%"}, {"smiles": "CCCCCCCCCCCCN1CCCC1=O", "Potency": "54.9 µM (active)"}, {"smiles": "CCC(C)(C)c1ccc(CC(C)CN2C[C@@H](C)O[C@@H](C)C2)cc1", "note": "(stereo not given in full)", "Potency": "12 µM (active)"}, {"smiles": "O=c1cc[nH]cc1", "activity change, negative = cytotoxicity": "3.29%"}, {"smiles": "Nc1cc([N+](=O)[O-])cc(Cl)c1O", "activity change, negative = cytotoxicity": "-14.5%"}, {"smiles": "C=Cc1ccc(O)c(OC)c1", "activity change, negative = cytotoxicity": "-4.21%"}, {"smiles": "CC(=O)Nc1ccc(N=Nc2cc(C)ccc2O)cc1", "activity change, negative = cytotoxicity": "-6.02%"}, {"smiles": "Cc1ccc(C2OC[C@@H]3OC(c4ccc(C)cc4)O[C@H]([C@H](O)CO)[C@@H]3O2)cc1", "note": "(stereo not given in full)", "activity change, negative = cytotoxicity": "-10.9%"}, {"smiles": "Cc1ccc2n[nH]nc2c1", "activity change, negative = cytotoxicity": "-10%"}, {"smiles": "CC(O)(c1ccc(Cl)cc1)c1ccc(Cl)cc1", "Potency": "38.9 µM (active)"}, {"smiles": "N#Cc1nc(Cl)c(Cl)c(Cl)c1Cl", "Potency": "15.5 µM (active)"}, {"smiles": "Cc1cccc2c1ccc1ccccc12", "activity change, negative = cytotoxicity": "-7.26%"}, {"smiles": "O=C(Nc1ccc([N+](=O)[O-])cc1)Nc1ccc([N+](=O)[O-])cc1", "note": "(tested in a mixture with another compound)", "Potency": "0.848 µM (active)"}, {"smiles": "Clc1nc(C(Cl)(Cl)Cl)c(Cl)c(Cl)c1Cl", "Potency": "43.6 µM (active)"}]}]}
